Measured values as given in PubChem BioAssay AID588345 (Broad Institute, 2011).
Screen size: about 1,300 compounds; about 850 (65%) were called active. Inconclusive results (about 1%) are left out. How the calls were made is not given here. The set was probably picked from earlier hits. The list is a sample of the results. Measured potencies and affinities stand elsewhere.

Target: Dual specificity tyrosine-phosphorylation-regulated kinase 1A (Rattus norvegicus) (UniProt Q63470)
Test: rat Dyrk1A kinase inhibitors, dose response, biochemical, cherry-pick, plate reader, 2124-01 (AID 588345)
Settings: Dyrk1A kinase biochemical assay; series mostly up to 12 µM

outcome, inactive:
CNC(=O)c1cc2c(s1)-c1ccccc1CC2
Cn1c2ccccc2c2cc(/C=N/NC(=O)c3cc(O)ccc3O)ccc21
Cc1ccnc(NC(=O)c2cccc(S(=O)(=O)N3CCN(c4ccccc4)CC3)c2)c1
COc1ccc(-n2c(Cn3c(=O)sc4ccccc43)nnc2SCC(=O)N2CCOCC2)cc1
c1ccc(-c2csc3nnc(SCc4ccc5c(c4)OCO5)n23)cc1
COc1ccc2c(c1)C(=NN)c1cc(OC)ccc1-2
CC(C)NC(=O)Nc1cccc2c1O[C@H](CN(C)C(=O)NC1CCCCC1)[C@H](C)CN([C@H](C)CO)C2=O
CC(C)C[C@H]1COCCS(=O)(=O)N1Cc1cccc(Cl)c1
CC(=O)C1C(c2ccc(Cl)cc2)NC(=O)NC1(O)C(F)(F)F (stereo not drawn)
Cn1c(C(=O)N2CCCC2)cc2c(=O)n(C)c3ccccc3c21
Fc1ccc(-c2nnc3sc(C4COc5ccccc5O4)nn23)cc1 (stereo not drawn)
NC(=O)c1cc2ccccc2oc1=NCc1ccccc1
Nc1c(C(=O)NCc2ccccc2)nnn1Cc1ccccc1
S=c1[nH]cc(-c2ccc(Cl)cc2)n1Cc1ccccc1
C=C(C)Cn1c(N2CCN(CC)CC2)nc2c1c(=O)[nH]c(=O)n2C
COCCCn1c(SCC(=O)NC2CCCCC2)nnc1-c1ccncc1
Nc1nc(N)nc(-c2ccc(Cl)c(Cl)c2)n1
CCNc1nc(N)nc(-c2cc(Cl)ccc2O)n1
Cc1cccc(NC(=O)c2cnc3sccn3c2=O)n1
O=C(Nc1ccc(Cl)c(Cl)c1)OCc1cnc(Cl)s1
Cc1cc(O)c2c(c1)C(=O)c1cc(O)cc(O)c1C2=O
CC1CCN(c2ncnc3nc[nH]c23)CC1
O=C(c1cccc2c1-c1ccccc1/C2=N/O)N1CCCCC1
NC(=O)N/N=C1\c2ccccc2-c2c(C(N)=O)cccc21
CCOC(=O)c1cnc2ccc(C)cc2c1Nc1ccc(N2CCOCC2)cc1
N#Cc1c(=O)c2nc(NCCCO)ncc2n2c(=O)c3ccccc3[nH]c12
O=C(NNC1=C(C(=O)C(F)(F)F)CCC1)c1ccccc1O
c1csc(CNc2ncnc3ccc(-c4ccoc4)cc23)c1
CC(Nc1nc(-c2cccnc2)nc2ccccc12)c1ccc(F)cc1 (stereo not drawn)
c1cncc(-c2nc(NCc3ccco3)c3ccccc3n2)c1
N#CCSc1nc(Nc2ccc3c(c2)OCO3)c2ccccc2n1
Cc1nnc2c3ccccc3c(-c3cccs3)nn12
CCN(CC)CCCNC(=O)c1cc2c(=O)n(C)c3ccccc3c2n1C
CCCn1c2ccccc2c2cn[nH]c(=O)c21
O=C(NCCc1ccccc1)C1CCN(S(=O)(=O)c2ccc(Br)s2)CC1
N#Cc1nc(-c2ccccc2Cl)oc1NCC1CCCO1 (stereo not drawn)
COc1ccc(C(=O)N2CCN(c3c(C)cccc3C)CC2)cc1OC
C=CCNC(=S)Nc1ccc2cn[nH]c2c1
Cc1ccc(CCNC(=O)C2CCN(S(=O)(=O)c3cccc4nonc34)CC2)cc1
CCN(CC)c1ccc(NC(=O)CCc2nnc3ccc(N4CCCCC4)nn23)c(C)c1
NS(=O)(=O)c1ccc(-c2ccc(/C=C3\SC(=O)NC3=O)o2)cc1
Cc1ccc(C(=O)c2coc3ccc(OCC(=O)O)cc23)cc1
Cc1c(O)ccc2c(CN(C)Cc3ccccc3)cc(=O)oc12
Cc1cccc(C)c1OCCOC(=O)c1n[nH]c2ccccc12
CCOCCOc1nc2c(c(=O)n(C)c(=O)n2C)n1Cc1ccc(C)cc1
O=C(O)CSc1ncnc2scc(-c3ccccc3)c12
Cc1ccc(-c2csc3ncnc(SCC(=O)O)c23)cc1
O=C1C(Cl)=C(N2CCC(C(=O)O)CC2)C(=O)c2ccccc21
COc1ccc(-c2nc(N)ncc2-c2ccccc2OC)c(O)c1
CCc1cc(-c2[nH]ncc2-c2ccc3c(c2)OCO3)c(O)cc1O
CCCCCCCCN1[C@@H](CC(=O)OC)c2cc(C(F)(F)F)ccc2S1(=O)=O
C/C(=N/NC(=O)c1ccc(Br)s1)c1cccnc1
CCc1ccc(C(=O)Nc2cccc(-c3nn[nH]n3)c2)s1
O=C(Nc1cccc(-c2nn[nH]n2)c1)c1csc2c1CCCC2
Cc1cccc(NC(=S)NNC(=O)c2csc3c2CCC(C)C3)c1 (stereo not drawn)
C/C(=C/c1oc2ccc(O)cc2c1[N+](=O)[O-])N(C)C
CCC(C)[C@H]1CNCCN1CCc1cccc2ccccc12 (stereo partly drawn)
Cc1cccc(NC(=O)C2NC(=O)CC2c2ccccc2)c1C (stereo not drawn)
COc1ccc(-n2nc(C)cc2Nc2ccccc2C(=O)O)cc1
CCOC(=O)c1nnc(-c2ccc(C)cc2)nc1Sc1ccc(Cl)cc1
O=C(O)c1[nH]c2ccc([N+](=O)[O-])cc2c1-c1ccccc1
COCCNc1cc(C)nc2c(-c3ccccc3OC)c(C)nn12
CC(=O)Nc1cccc(C(=O)OCC(=O)c2ccc3c(c2)OCO3)c1
Cc1c(Br)c(=O)oc2c(Br)c(O)ccc12
Oc1ccc(-c2csc(Nc3cccnc3)n2)cc1
Clc1cccc(Cc2nn[nH]n2)c1
CCOCCCNC(=O)/C(C#N)=C/c1cc(Br)c(O)c(Br)c1
N#Cc1c(N)nc2c3c(sc(=N)c2c1N)NC(=O)CC3c1c(F)cccc1Cl (stereo not drawn)
COc1ccc2c(C#CCCO)c(-c3ccc(S(C)(=O)=O)cc3)sc2c1
O=C(CSc1nc(-c2ccco2)cc(C(F)(F)F)n1)NCCCn1ccnc1
Nc1ccc(-c2ccc(C(=O)O)s2)cn1
CSc1nc(SCC(N)=O)c2c3c(sc2n1)CN(C)CC3
COc1ccc(C(=O)N(Cc2nc(-c3ccc(C)cc3)no2)C(C)C)cc1OC
CCc1n[nH]c(=S)n1/N=C/c1c[nH]c2ccc(Br)cc12
COc1cccc(-c2nnc3sc(C4CCCCC4)nn23)c1
O=c1nc2n(c3sc4c(c13)CCCC4)C(CBr)CS2 (stereo not drawn)
Oc1cc(-c2ccncc2)cc2cccnc12
Cc1ccccc1C(=O)NNC(=O)CCCCC(=O)NNC(=O)c1ccccc1C
O=c1cc(-c2ccccc2)c2c(O)cc(O)cc2o1
Cc1ccc(-c2cc(O)cc3sc(=O)oc23)cc1C
O=C1C=C(c2ccc3c(c2)OCO3)CCC1
CC(=O)Nc1nc(-c2ccc3c(c2)OCO3)cs1
CCCN1CCN(c2ncnc3scc(C4COc5ccccc5O4)c23)CC1 (stereo not drawn)
